Test results published in PubChem BioAssay (EPA / NIEHS).
Inconclusive results are not listed. A structure can be active in one record and inactive in another. The source made the active and inactive calls. The calls were made as follows, unless noted: active = hit-call score of the fitted dose curve at least 0.9, where 1 is the maximum; inactive = score below 0.9.

Legend:
[1] = read-out: Interleukin-1 alpha (IL1a), IL1A (gene 3552); experiment: BSK_LPS_IL1a: BioMAP Diversity Plus: LPS Assay for Interleukin-1 alpha (IL1a) Biomarker Activity (AID 2283080); settings: primary human HUVEC with PBMC; actives raise or lower the signal
Procedure, shortened: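 Measured: IL-1 alpha via ELISA at 24 h in LPS-activated human umbilical vein endothelium–PBMC co-culture. Baseline: DMSO, bidirectional fitting.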

[2] = read-out: Monocyte Chemoattractant Protein-1 (MCP1), CCL2 (gene 6347); experiment: BSK_LPS_MCP1: BioMAP Diversity Plus: LPS Assay for Monocyte Chemoattractant Protein-1 (MCP1) Biomarker Activity (AID 2283081); settings: primary human HUVEC with PBMC; actives raise or lower the signal;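 as to AC50: secreted MCP-1 protein quantified by ELISA in culture supernatant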
Procedure, shortened: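 LPS-stimulated HUVEC/PBMC co-culture; chemical, 24 h; MCP-1 by ELISA; bidirectional fit vs DMSO; cytotoxicity via SRB (0.1% stain, 10% TCA fix, 560 nm) in parallel wells.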

[3] = BSK_LPS_PGE2: BioMAP Diversity Plus: LPS Assay for Prostaglandin E2 (PGE2) Biomarker Activity (AID 2283082); settings: primary human HUVEC with PBMC; actives raise or lower the signal;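 as to AC50: secreted prostaglandin E2 measured by ELISA in LPS-stimulated co-culture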
Procedure, shortened: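 Endpoint derived from bidirectional curve fitting versus DMSO of ELISA-measured PGE2 in LPS-stimulated human primary vascular co-culture (HUVEC with PBMC) harvested at 24 h.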

[4] = read-out: Macrophage colony-stimulating factor (MCSF), CSF1 (gene 1435); experiment: BSK_LPS_MCSF: BioMAP Diversity Plus: LPS Assay for Macrophage colony-stimulating factor (MCSF) Biomarker Activity (AID 2283083); settings: primary human HUVEC with PBMC; actives raise or lower the signal
Procedure, shortened: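 Compound is added to a human vascular primary co-culture of umbilical vein endothelium and blood mononuclear cells. After 24 h, M-CSF is quantified by ELISA. Signal changes are fitted in both directions against DMSO.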

[5] = read-out: Tissue Factor, F3 (gene 2152); experiment: BSK_LPS_TissueFactor: BioMAP Diversity Plus: LPS Assay for Tissue Factor Biomarker Activity (AID 2283084); settings: primary human HUVEC with PBMC; actives raise or lower the signal
Procedure, shortened: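 In this co-culture system of umbilical vein endothelium with PBMC, stimulated with LPS, cell-surface CD142 is detected by ELISA at 24 h. Endpoint values derive from bidirectional fitting, DMSO serving as baseline.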

[6] = read-out: Tumor necrosis factor (Homo sapiens) (UniProt P01375); experiment: BSK_LPS_TNFa: BioMAP Diversity Plus: LPS Assay for Tumour Necrosis Factor alpha (TNFa) Biomarker Activity (AID 2283085); settings: primary human HUVEC with PBMC; actives raise or lower the signal
Procedure, shortened: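 Primary human vascular co-culture of HUVEC and PBMC; TNFa ELISA 24 h after treatment, analysed as increase or decrease relative to DMSO control.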

[7] = read-out: Vascular cell adhesion molecule 1 (VCAM1), VCAM1 (gene 7412); experiment: BSK_LPS_VCAM1: BioMAP Diversity Plus: LPS Assay for Vascular cell adhesion molecule 1 (VCAM1) Biomarker Activity (AID 2283086); settings: primary human HUVEC with PBMC; actives raise or lower the signal
Procedure, shortened: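 Primary human vascular co-culture (umbilical vein endothelium plus PBMC) stimulated with LPS received chemical; 24 h later VCAM-1 was read by ELISA. Overt cytotoxicity was assessed by sulforhodamine B staining of parallel cultures at the same time point.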

CD38, CD38 (gene 952) = experiment: BSK_SAg_CD38: BioMAP Diversity Plus: SAg Assay for CD38 Biomarker Activity (AID 2283087); settings: primary human HUVEC with PBMC; actives raise or lower the signal
Procedure, shortened: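 Fluorescence ELISA of cell-surface CD38 served as the read-out, with either increase or decrease fitted against DMSO controls. Cells were a human umbilical vein endothelium plus PBMC co-culture under SEB/TSST-1 stimulation, measured 24 h after dosing.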

CD40, CD40 (gene 958) = experiment: BSK_SAg_CD40: BioMAP Diversity Plus: SAg Assay for CD40 Biomarker Activity (AID 2283088); settings: primary human HUVEC with PBMC; actives raise or lower the signal
Procedure, shortened: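 Fluorescence ELISA read-out of CD40 from umbilical vein endothelium plus peripheral blood mononuclear cells, sampled 24 h after dosing. Values come from bidirectional curve fitting with DMSO as baseline.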

CD69, CD69 (gene 969) = experiment: BSK_SAg_CD69: BioMAP Diversity Plus: SAg Assay for CD69 Biomarker Activity (AID 2283089); settings: primary human HUVEC with PBMC; actives raise or lower the signal;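 as to AC50: cell surface CD69 protein quantified by ELISA with fluorescence detection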
Procedure, shortened: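 HUVEC co-cultured with PBMC were dosed with chemical, and CD69 was measured by ELISA with fluorescence read-out 24 h later. Bidirectional curve fitting used DMSO as negative control and activity baseline.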

[8] = read-out: Monocyte Chemoattractant Protein-1 (MCP1), CCL2 (gene 6347); experiment: BSK_SAg_MCP1: BioMAP Diversity Plus: SAg Assay for Monocyte Chemoattractant Protein-1 (MCP1) Biomarker Activity (AID 2283090); settings: primary human HUVEC with PBMC; actives raise or lower the signal
Procedure, shortened: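 MCP-1 levels in the endothelial–PBMC SAg co-culture were quantified by ELISA at 24 h post-dosing; both increases and decreases versus DMSO scored. Cytotoxicity monitored by SRB total protein in parallel cultures.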

[9] = read-out: E-selectin (Homo sapiens) (UniProt P16581); experiment: BSK_SAg_Eselectin: BioMAP Diversity Plus: SAg Assay for Eselectin Biomarker Activity (AID 2283091); settings: primary human HUVEC with PBMC; actives raise or lower the signal
Procedure, shortened: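 Primary human endothelial cells and peripheral blood mononuclear cells were co-cultured and exposed to chemical for 24 hours. E-selectin levels were then quantified by ELISA, with bidirectional curve fitting normalised to DMSO controls.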

[10] = read-out: Monokine induced gamma interferon (MIG), CXCL9 (gene 4283); experiment: BSK_SAg_MIG: BioMAP Diversity Plus: SAg Assay for Monokine induced gamma interferon (MIG) Biomarker Activity (AID 2283092); settings: primary human HUVEC with PBMC; actives raise or lower the signal
Procedure, shortened: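 HUVEC plus human PBMC co-culture, chemicals dosed and MIG (CXCL9) quantified by ELISA at 24 h. Bidirectional curve fitting against DMSO as negative control and baseline, so both gain and loss of signal count as activity.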

[11] = BSK_SAg_PBMCCytotoxicity: PBMC Cytotoxicity Assessment in the BioMAP Diversity Plus: SAg Assay (AID 2283093); settings: primary human HUVEC with PBMC;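 also: PBMC viability measured as Alamar Blue reduction fluorescence at 546/580 nm; fitted both ways against DMSO so a hit may be loss or gain of signal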;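 as to AC50: PBMC superantigen activated with SEB plus TSST-1 one hour after compound addition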
Procedure, shortened: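 Compound added to 75,000 PBMC/well for 1 h; SEB and TSST-1 then added at 20 ng/mL final each; 90 h incubation; Alamar Blue 6 h; read 546/580 nm ex/em. Activity fitted bidirectionally relative to DMSO baseline.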

[12] = read-out: Interleukin-8 (IL8), CXCL8 (gene 3576); experiment: BSK_SAg_IL8: BioMAP Diversity Plus: SAg Assay for Interleukin-8 (IL8) Biomarker Activity (AID 2283094); settings: primary human HUVEC with PBMC; actives raise or lower the signal
Procedure, shortened: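 In this co-culture of human umbilical vein endothelium with peripheral blood mononuclear cells, IL-8 is assayed by ELISA at 24 h. DMSO serves as baseline for bidirectional curve fitting.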

[13] = BSK_SAg_Proliferation: Cell Proliferation Assessment in the BioMAP Diversity Plus: SAg Assay (AID 2283095); settings: primary human HUVEC with PBMC;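 also: relative cell number as total protein by SRB absorbance in sub-confluent culture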
Procedure, shortened: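 Readout is SRB-stained protein (560 nm) in a primary human HUVEC and PBMC co-culture; sub-confluent cultures are read at 96 h. Activity is fitted bidirectionally using DMSO as baseline.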

[14] = BSK_SAg_SRB: Viability Assessment in the BioMAP Diversity Plus: SAg Assay (AID 2283096); settings: primary human HUVEC with PBMC;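 also: cells read one day after compound addition; hits may be either gain or loss of signal compared with DMSO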
Procedure, shortened: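 Total protein by sulforhodamine B staining, 24 h after dosing, in HUVEC–PBMC co-culture; DMSO-referenced bidirectional fitting.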

[15] = target: human CYP2D6, CYP2D6 (gene 1565) (UniProt P10635); experiment: NVS_ADME_hCYP2D6: NovaScreen (NVS) CYP450-related Enzyme Activity (ADME) Assay for human CYP2D6 (AID 2283107; active = hit-call score of the fitted dose curve at least 0.9, where 1 is the maximum)
Chain of human CYP2D6, CYP2D6 (gene 1565) (P10635 whole entry, looked up): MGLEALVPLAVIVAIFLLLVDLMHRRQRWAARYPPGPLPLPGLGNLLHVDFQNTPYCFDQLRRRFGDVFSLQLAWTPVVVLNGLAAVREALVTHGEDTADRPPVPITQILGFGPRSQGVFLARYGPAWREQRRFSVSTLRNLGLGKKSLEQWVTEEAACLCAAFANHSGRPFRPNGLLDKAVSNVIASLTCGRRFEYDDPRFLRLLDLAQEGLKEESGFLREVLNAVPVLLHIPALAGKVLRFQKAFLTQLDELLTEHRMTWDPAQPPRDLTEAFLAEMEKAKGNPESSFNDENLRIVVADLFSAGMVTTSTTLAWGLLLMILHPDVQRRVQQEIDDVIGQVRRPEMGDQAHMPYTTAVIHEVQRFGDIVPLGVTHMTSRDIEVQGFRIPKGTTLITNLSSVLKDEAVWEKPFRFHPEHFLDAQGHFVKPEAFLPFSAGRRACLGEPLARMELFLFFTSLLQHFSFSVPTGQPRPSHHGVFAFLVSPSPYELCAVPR
Procedure, shortened: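 Compounds were first tested in duplicate at 10 uM against recombinant enzyme produced in insect cells, with substrate turnover measured by fluorescence after 1 hour. Decreased signal, referenced to acetonitrile vehicle, was taken as reduced enzyme activity. Active chemicals went on to concentration-response testing.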

[16] = target: human CYP19A1, CYP19A1 (gene 1588) (UniProt P11511); experiment: NVS_ADME_hCYP19A1: NovaScreen (NVS) CYP450-related Enzyme Activity (ADME) Assay for human CYP19A1 (AID 2283098; active = hit-call score of the fitted dose curve at least 0.9, where 1 is the maximum)
Chain of human CYP19A1, CYP19A1 (gene 1588) (P11511 whole entry, looked up): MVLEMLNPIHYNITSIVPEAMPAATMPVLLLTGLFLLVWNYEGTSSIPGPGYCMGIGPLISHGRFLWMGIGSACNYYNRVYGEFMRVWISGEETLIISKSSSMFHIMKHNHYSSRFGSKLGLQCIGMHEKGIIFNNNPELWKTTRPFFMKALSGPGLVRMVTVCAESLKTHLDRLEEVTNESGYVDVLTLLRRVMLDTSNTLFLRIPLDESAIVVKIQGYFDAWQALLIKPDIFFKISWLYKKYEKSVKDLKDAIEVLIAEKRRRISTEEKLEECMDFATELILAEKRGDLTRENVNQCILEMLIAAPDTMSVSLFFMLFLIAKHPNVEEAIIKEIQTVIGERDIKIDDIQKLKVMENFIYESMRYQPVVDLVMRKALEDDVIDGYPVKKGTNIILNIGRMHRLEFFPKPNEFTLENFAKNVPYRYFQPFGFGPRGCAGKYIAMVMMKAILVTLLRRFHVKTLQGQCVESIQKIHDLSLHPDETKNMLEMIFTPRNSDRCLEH
Procedure, shortened: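 Biochem, cell-free; recombinant enzyme + specific substrate; fluorescence intensity at 0.5 h post-dose; 10 uM duplicate primary, conc. series for actives; acetonitrile = negative control/baseline; positive and negative controls on every plate.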

[17] = target: human CYP2C9, CYP2C9 (gene 1559) (UniProt P11712); experiment: NVS_ADME_hCYP2C9: NovaScreen (NVS) CYP450-related Enzyme Activity (ADME) Assay for human CYP2C9 (AID 2283108; active = hit-call score of the fitted dose curve at least 0.9, where 1 is the maximum)
Chain of human CYP2C9, CYP2C9 (gene 1559) (P11712 whole entry, looked up): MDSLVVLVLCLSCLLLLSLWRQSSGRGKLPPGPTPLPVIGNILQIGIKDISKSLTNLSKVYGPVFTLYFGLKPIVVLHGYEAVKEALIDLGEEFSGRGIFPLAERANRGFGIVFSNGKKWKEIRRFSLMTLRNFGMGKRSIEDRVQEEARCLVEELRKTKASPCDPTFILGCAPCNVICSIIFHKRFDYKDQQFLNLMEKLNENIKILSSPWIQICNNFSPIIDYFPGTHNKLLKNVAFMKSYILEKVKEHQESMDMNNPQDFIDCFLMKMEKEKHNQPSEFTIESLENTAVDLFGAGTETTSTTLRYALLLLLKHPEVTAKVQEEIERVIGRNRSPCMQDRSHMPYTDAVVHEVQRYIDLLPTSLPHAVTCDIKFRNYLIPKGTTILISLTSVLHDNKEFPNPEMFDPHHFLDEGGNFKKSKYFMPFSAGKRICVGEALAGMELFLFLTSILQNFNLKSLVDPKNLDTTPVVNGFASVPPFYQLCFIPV
Procedure, shortened: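 Fluorescence readout of CYP2C9 activity (SF9-expressed human enzyme) at 0.75 h. The primary screen used 10 uM in duplicate, with concentration-response follow-up for actives; acetonitrile was the negative control.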

Chain of E-selectin (Homo sapiens) (P16581 whole entry, looked up): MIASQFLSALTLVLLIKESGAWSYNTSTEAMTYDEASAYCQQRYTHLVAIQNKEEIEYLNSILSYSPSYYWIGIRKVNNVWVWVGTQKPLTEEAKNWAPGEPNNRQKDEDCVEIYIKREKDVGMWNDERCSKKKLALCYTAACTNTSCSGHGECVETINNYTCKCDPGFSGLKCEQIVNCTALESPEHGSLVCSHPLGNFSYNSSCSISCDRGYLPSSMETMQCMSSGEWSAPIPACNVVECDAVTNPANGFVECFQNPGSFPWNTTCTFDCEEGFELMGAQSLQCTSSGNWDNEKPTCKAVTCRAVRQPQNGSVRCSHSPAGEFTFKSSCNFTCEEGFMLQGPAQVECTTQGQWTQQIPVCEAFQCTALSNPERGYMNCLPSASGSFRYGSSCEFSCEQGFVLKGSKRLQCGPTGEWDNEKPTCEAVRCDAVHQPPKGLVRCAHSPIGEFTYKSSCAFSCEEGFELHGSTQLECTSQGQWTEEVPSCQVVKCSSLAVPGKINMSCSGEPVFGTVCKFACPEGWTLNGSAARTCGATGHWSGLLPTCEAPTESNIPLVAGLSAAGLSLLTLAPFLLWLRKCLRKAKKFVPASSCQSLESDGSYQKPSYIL
Chain of Tumor necrosis factor (Homo sapiens) (P01375 whole entry, looked up): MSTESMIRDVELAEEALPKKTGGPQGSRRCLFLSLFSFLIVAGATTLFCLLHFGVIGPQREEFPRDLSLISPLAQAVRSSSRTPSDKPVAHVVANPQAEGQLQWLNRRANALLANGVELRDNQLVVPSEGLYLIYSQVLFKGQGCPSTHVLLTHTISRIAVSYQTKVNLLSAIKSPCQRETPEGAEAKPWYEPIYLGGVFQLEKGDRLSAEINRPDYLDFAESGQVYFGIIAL

N#[N+]c1ccc2c(S(=O)(=O)[O-])cccc2c1O
outcome [1]: inactive | outcome [2]: inactive | outcome [3]: inactive | outcome [4]: inactive | outcome [5]: inactive | outcome [6]: inactive | outcome [7]: inactive | outcome (CD38, CD38 (gene 952)): inactive | outcome (CD40, CD40 (gene 958)): inactive | outcome (CD69, CD69 (gene 969)): inactive | outcome [8]: inactive | outcome [9]: inactive | outcome [10]: inactive | outcome [11]: inactive | outcome [12]: inactive | outcome [13]: inactive | outcome [14]: inactive | AC50 [15]: 3.97 µM (active)

O=C(c1ccc(O)cc1)c1ccc(O)cc1O
outcome [1]: inactive | outcome [2]: inactive | outcome [3]: inactive | outcome [4]: inactive | outcome [5]: inactive | outcome [6]: inactive | outcome [7]: inactive | AC50 (CD38, CD38 (gene 952)): 20 µM (active) | outcome (CD38, CD38 (gene 952)): inactive | outcome (CD40, CD40 (gene 958)): inactive | outcome (CD69, CD69 (gene 969)): inactive | outcome [8]: inactive | outcome [9]: inactive | outcome [10]: inactive | outcome [11]: inactive | outcome [12]: inactive | AC50 [13]: 14.2 µM (active) | outcome [13]: inactive | outcome [14]: inactive

CC(=O)[C@H]1[C@H](C#N)C[C@H]2[C@@H]3CC=C4C[C@@H](O)CC[C@]4(C)[C@H]3CC[C@@]21C
outcome [16]: inactive

CCCCC(CC)COCC1CO1 (configuration not stated)
outcome [1]: inactive | outcome [2]: inactive | outcome [3]: inactive | outcome [4]: inactive | outcome [5]: inactive | outcome [6]: inactive | outcome [7]: inactive | outcome (CD38, CD38 (gene 952)): inactive | outcome (CD40, CD40 (gene 958)): inactive | outcome (CD69, CD69 (gene 969)): inactive | outcome [8]: inactive | outcome [9]: inactive | outcome [10]: inactive | outcome [11]: inactive | outcome [12]: inactive | outcome [13]: inactive | outcome [14]: inactive

CC1OC1C1CCC2(C)OC2C1 (configuration not stated)
outcome [1]: inactive | outcome [2]: inactive | outcome [3]: inactive | outcome [4]: inactive | outcome [5]: inactive | outcome [6]: inactive | outcome [7]: inactive | outcome (CD38, CD38 (gene 952)): inactive | outcome (CD40, CD40 (gene 958)): inactive | outcome (CD69, CD69 (gene 969)): inactive | outcome [8]: inactive | outcome [9]: inactive | outcome [10]: inactive | outcome [11]: inactive | outcome [12]: inactive | outcome [13]: inactive | outcome [14]: inactive

C/C=C\C/C=C/CCCCCCCCOC(C)=O
AC50 [1]: 35.1 µM (active) | AC50 [2]: 30.5 µM (active) | AC50 [3]: 35.5 µM (active) | AC50 [4]: 24.7 µM (active) | AC50 [5]: 30.4 µM (active) | AC50 [6]: 32.4 µM (active) | AC50 [7]: 26.2 µM (active) | AC50 (CD38, CD38 (gene 952)): 32.1 µM (active) | AC50 (CD40, CD40 (gene 958)): 20 µM (active) | AC50 (CD69, CD69 (gene 969)): 20 µM (active) | outcome [8]: inactive | AC50 [9]: 29.5 µM (active) | outcome [10]: inactive | AC50 [11]: 24.3 µM (active) | outcome [12]: inactive | AC50 [13]: 26.7 µM (active) | outcome [14]: inactive | AC50 [17]: 3.9 µM (active)

C=CCOCC(O)CCl (configuration not stated)
outcome [1]: inactive | outcome [2]: inactive | outcome [3]: inactive | outcome [4]: inactive | outcome [5]: inactive | outcome [6]: inactive | outcome [7]: inactive | outcome (CD38, CD38 (gene 952)): inactive | outcome (CD40, CD40 (gene 958)): inactive | outcome (CD69, CD69 (gene 969)): inactive | outcome [8]: inactive | outcome [9]: inactive | outcome [10]: inactive | outcome [11]: inactive | outcome [12]: inactive | outcome [13]: inactive | outcome [14]: inactive
